Measured values from PubChem BioAssay (NCI).
This is part of a sample that, as a whole, favours compounds with a hit. Of some 79,000 tested, about 15% had one in any assay. A number with no mark means an inactive call. The source made the active and inactive calls. Cut-off read from the data, not from the text of the source: active = growth inhibition above about 70%; inactive = the rest. Where a SMILES comes first, the peptide text is derived from it. The star is where a group is joined. Trt = c1ccc(C(c2ccccc2)(c2ccccc2)*)cc1; Cbz = O=C(OCc1ccccc1)*

assay: NCI Yeast Anticancer Drug Screen. Data for the sgs1 mgt1 strain (AID 161);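 note: 0% = growth of cultures given vehicle only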; conditions: S. cerevisiae sgs1 mgt1 strain, at 5.0 µM (retest, dose inferred, filed as 0.5), stronger effect = higher value
Outline: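 Mutant yeast exposed to compound; growth scored against vehicle-only wells.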

| Structure (SMILES) | growth inhibition |
| --- | --- |
| CC(=O)O[C@H]1CC[C@]2(C)C3=CC[C@]4(C)[C@@H](C(C)=O)CC[C@H]4[C@@]34C=C[C@]2(C1)C1C(=O)OC(=O)C14 (stereo not given in full) | 1% |
| Cc1cc(O)c2c(c1)C(=O)c1c(c(O)cc(O)c1-c1c(O)cc(O)c3c1C(=O)c1cc(C)cc(O)c1C3=O)C2=O | 8% |
| NC(=O)/C(=N\NC(=O)c1cc2ccccc2cc1O)C1C(=O)N(c2ccccc2)N=C1N (stereo not given) | 7% |
| CCNC(=S)NNC(=S)NNc1ccccc1 | 31% |
| OCC(O)C(O)C(O)C(O)C(O)C(/C=N/Nc1ccccc1)=N/Nc1ccccc1 (stereo not given) | 0% |
| O=C(CN(Cc1ccccc1)Cc1ccccc1)c1ccccc1 | -2% |
| COC(=O)C1CCC(c2ccccc2)CC1C(=O)OC (stereo not given) | 1% |
| COc1ccc2c(c1)C(=O)C(Br)CC2 (stereo not given) | 2% |
| O=C1c2ccccc2C(=O)c2sc(Nc3ccc(Cl)cc3)nc21 | 97% (active) |
| O=Nc1c(-c2cccc([N+](=O)[O-])c2)nc2cnccn12 | 54% |
| CC/C(=N\NS(=O)(=O)c1ccc(C)cc1)c1cccc(OC)c1 | 50% |
| NNC(=S)NN/C=C(\C=Nc1ccccc1)[N+](=O)[O-] | 7% |
| CC(C)(C)c1ccc(CN2CCN(C(c3ccccc3)c3ccc(Cl)cc3)CC2)cc1 (stereo not given) | 27% |
| O=C1OCc2cccc3cccc1c23 | 4% |
| CC(C)CC(NC(=O)COc1c(Cl)cc(Cl)c(Cl)c1Cl)C(=O)O (stereo not given) | -1% |
| CC1CCN(CCC(=O)c2cccc(O)c2)CC1 | 2% |
| CCC(c1ccc(O)c(C2CCCCC2)c1)C(CC)c1ccc(OC(=O)c2ccccc2)c(C2CCCCC2)c1 (stereo not given) | -11% |
| CC(=O)c1csc2c1C(=O)c1scc(C(C)=O)c1C2=O | 24% |
| O=C1C2=Cc3ccccc3CCN2c2ccccc21 | 1% |
| Cc1cc(I)cc(I)c1O | 7% |

| Structure (SMILES) | growth inhibition |
| --- | --- |
| NCCCSc1ccc(Br)cc1 | -4% |
| O=C1OC2(Cc3ccccc31)c1ccccc1-c1ccccc12 | -6% |
| Cc1occc1C(=S)Nc1ccc(Cl)c(C(=O)OCC2CC2)c1 | -15% |
| c1cc(C2=NCCN2)ccc1Nc1ccc(-c2cc3ccc(C4=NCCN4)cc3[nH]2)cc1 | 99% (active) |
| Cc1ccc(C)c(NC(=O)CC2SC(=Nc3ccccc3Cl)NC2=O)c1 (stereo not given) | 25% |
| Cc1ccccc1[P+](C)(c1ccccc1C)c1ccccc1C | 31% |
| Oc1ccc(CNCc2ccccc2)c2cccnc12 | 0% |
| COC(=O)c1ccc(OC)cc1 | -1% |
| OCC(CO)C1c2cccc3ccc4cccc1c4c23 | -2% |
| CCC(CCCN(CC)CCc1ccccc1)OC(=O)c1cc(OC)c(OC)c(OC)c1 (stereo not given) | -1% |
| O=[N+]([O-])c1ccc(-[n+]2ccc3ccccc3c2)c([N+](=O)[O-])c1 | 11% |
| CN(C)CCC1(C2=CCCC2)CC/C(=C\c2ccccc2Cl)C1=O (stereo not given) | 0% |
| CCOC(=O)CCC(NC(=O)c1ccc(NC(OC)c2nc3cc(C(F)(F)F)ccc3nc2-c2ccccc2)cc1)C(=O)OCC (stereo not given) | 90% (active) |
| CCCCCCN(CCCCCC)CC(O)c1cc(-c2ccccc2)nc2c(O)cccc12 (stereo not given) | -118% |
| O=C1C=CC(=O)N1C1c2ccccc2-c2ccccc21 | 99% (active) |
| CC(=O)c1ccc(OCc2ccccc2)cc1 | 16% |
| O=C(Oc1cccc2cccnc12)c1ccccc1 | -4% |
| C=C(Cl)C(=NC(C)(C)C)Nc1ccccc1C | 25% |
| COC(=O)C(CSC(c1ccccc1)(c1ccccc1)c1ccccc1)NC(=O)C(CC(N)=O)NC(=O)OCc1ccccc1 (stereo not drawn) (Cbz-Asn-Cys(Trt)-OMe; configuration not given here) | 17% |
| ClCc1nnc2n1-c1ccc(Cl)cc1SC2 | -21% |

same assay, conditions: S. cerevisiae sgs1 mgt1 strain, at 50.0 µM (retest, dose inferred, filed as 5.0), stronger effect = higher value

| Structure (SMILES) | growth inhibition |
| --- | --- |
| CC(=O)O[C@H]1CC[C@]2(C)C3=CC[C@]4(C)[C@@H](C(C)=O)CC[C@H]4[C@@]34C=C[C@]2(C1)C1C(=O)OC(=O)C14 (stereo not given in full) | 7% |
| Cc1cc(O)c2c(c1)C(=O)c1c(c(O)cc(O)c1-c1c(O)cc(O)c3c1C(=O)c1cc(C)cc(O)c1C3=O)C2=O | 64% |
| NC(=O)/C(=N\NC(=O)c1cc2ccccc2cc1O)C1C(=O)N(c2ccccc2)N=C1N (stereo not given) | 7% |
| CCNC(=S)NNC(=S)NNc1ccccc1 | 70% (active) |
| OCC(O)C(O)C(O)C(O)C(O)C(/C=N/Nc1ccccc1)=N/Nc1ccccc1 (stereo not given) | 50% |
| O=C(CN(Cc1ccccc1)Cc1ccccc1)c1ccccc1 | 33% |
| COC(=O)C1CCC(c2ccccc2)CC1C(=O)OC (stereo not given) | 12% |
| COc1ccc2c(c1)C(=O)C(Br)CC2 (stereo not given) | 55% |
| O=C1c2ccccc2C(=O)c2sc(Nc3ccc(Cl)cc3)nc21 | 99% (active) |
| O=Nc1c(-c2cccc([N+](=O)[O-])c2)nc2cnccn12 | 99% (active) |
| CC/C(=N\NS(=O)(=O)c1ccc(C)cc1)c1cccc(OC)c1 | 90% (active) |
| NNC(=S)NN/C=C(\C=Nc1ccccc1)[N+](=O)[O-] | 62% |
| CC(C)(C)c1ccc(CN2CCN(C(c3ccccc3)c3ccc(Cl)cc3)CC2)cc1 (stereo not given) | 81% (active) |
| O=C1OCc2cccc3cccc1c23 | 29% |
| CC(C)CC(NC(=O)COc1c(Cl)cc(Cl)c(Cl)c1Cl)C(=O)O (stereo not given) | 12% |
| CC1CCN(CCC(=O)c2cccc(O)c2)CC1 | 48% |
| CCC(c1ccc(O)c(C2CCCCC2)c1)C(CC)c1ccc(OC(=O)c2ccccc2)c(C2CCCCC2)c1 (stereo not given) | 11% |
| CC(=O)c1csc2c1C(=O)c1scc(C(C)=O)c1C2=O | 43% |
| O=C1C2=Cc3ccccc3CCN2c2ccccc21 | 1% |
| Cc1cc(I)cc(I)c1O | 33% |

| Structure (SMILES) | growth inhibition |
| --- | --- |
| NCCCSc1ccc(Br)cc1 | 47% |
| O=C1OC2(Cc3ccccc31)c1ccccc1-c1ccccc12 | 38% |
| Cc1occc1C(=S)Nc1ccc(Cl)c(C(=O)OCC2CC2)c1 | -3% |
| c1cc(C2=NCCN2)ccc1Nc1ccc(-c2cc3ccc(C4=NCCN4)cc3[nH]2)cc1 | 99% (active) |
| Cc1ccc(C)c(NC(=O)CC2SC(=Nc3ccccc3Cl)NC2=O)c1 (stereo not given) | 91% (active) |
| Cc1ccccc1[P+](C)(c1ccccc1C)c1ccccc1C | 89% (active) |
| Oc1ccc(CNCc2ccccc2)c2cccnc12 | 98% (active) |
| COC(=O)c1ccc(OC)cc1 | -4% |
| OCC(CO)C1c2cccc3ccc4cccc1c4c23 | 46% |
| CCC(CCCN(CC)CCc1ccccc1)OC(=O)c1cc(OC)c(OC)c(OC)c1 (stereo not given) | 30% |
| O=[N+]([O-])c1ccc(-[n+]2ccc3ccccc3c2)c([N+](=O)[O-])c1 | 79% (active) |
| CN(C)CCC1(C2=CCCC2)CC/C(=C\c2ccccc2Cl)C1=O (stereo not given) | 62% |
| CCOC(=O)CCC(NC(=O)c1ccc(NC(OC)c2nc3cc(C(F)(F)F)ccc3nc2-c2ccccc2)cc1)C(=O)OCC (stereo not given) | 90% (active) |
| CCCCCCN(CCCCCC)CC(O)c1cc(-c2ccccc2)nc2c(O)cccc12 (stereo not given) | 95% (active) |
| O=C1C=CC(=O)N1C1c2ccccc2-c2ccccc21 | 100% (active) |
| CC(=O)c1ccc(OCc2ccccc2)cc1 | -6% |
| O=C(Oc1cccc2cccnc12)c1ccccc1 | 97% (active) |
| C=C(Cl)C(=NC(C)(C)C)Nc1ccccc1C | 61% |
| COC(=O)C(CSC(c1ccccc1)(c1ccccc1)c1ccccc1)NC(=O)C(CC(N)=O)NC(=O)OCc1ccccc1 (stereo not drawn) (Cbz-Asn-Cys(Trt)-OMe; configuration not given here) | 94% (active) |
| ClCc1nnc2n1-c1ccc(Cl)cc1SC2 | 66% |
